From PubChem BioAssay (Tox21)
“And” between values parts separate entries of the source, which are not always exact repeats. Equal values may be shown once. Records with an inconclusive call do not appear. Where a structure was tested more than once in an assay, its records may differ in their call. The source made the active and inactive calls. Unless noted, calls follow the shape of the dose curve; as a rule, active = well fitted curve in the direction sought with a large enough effect in the repeat runs; inconclusive = weak or mixed curves; inactive = no such curve, though single readings can be large; an effect the other way counts as inactive or inconclusive.

Experiments:
[1] = qHTS assay to identify small molecule agonists of the vitamin D receptor (VDR) signaling pathway - cell viability counter screen (AID 743224); also: nearly all actives have a fitted effect of over 50% in size; also: potency is read from the fitted curve at half-maximal effect
In short: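 VDR-bla cells were preincubated 4 h at 37C/5% CO2, then exposed to compounds for 16 h. After the 2 h room-temperature bla FRET read, CellTiter-Glo was added to the same wells and luminescence read after 30 min.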

[2] = qHTS assay to identify small molecule antagonists of the vitamin D receptor (VDR) signaling pathway - cell viability counter screen (AID 743225); also: nearly all actives have a fitted effect of over 50% in size
In short: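 Parallel cytotoxicity test: VDR-UAS-bla HEK 293T, 3 nM (final) 1-alpha,25-dihydroxyvitamin D3 with test compound, 16 h, 37C. Endpoint is CellTiter-Glo luminescence in the same wells.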

[3] = qHTS assay to identify small molecule agonists of the NFkB signaling pathway - cell viability counter screen (AID 1159515; calls by dose curve; also: nearly all actives have a fitted effect of over 55% in size; also: potency is read from the fitted curve at half-maximal effect)
In short: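 NFkB-bla ME-180 cells, 2,000/well, were plated overnight at 37 C, 5% CO2, then exposed to compounds in DMSO for 5 hr. After the bla FRET read, CellTiter-Glo was added to the same wells; luminescence was read after 30 min at room temperature.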

[4] = qHTS assay to identify small molecule agonists of the endoplasmic reticulum stress response signaling pathway - cell viability counter screen (AID 1159517; calls by dose curve; also: nearly all actives have a fitted effect of over 50% in size; also: potency is read from the fitted curve at half-maximal effect)
In short: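 CellTiter-Glo was added to wells already read for beta-lactamase FRET, and luminescence was recorded 30 min later. Cells: ESRE-bla HeLa, 1,500 per well, compound exposure 5 hr at 37 C.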

[5] = qHTS assay to identify small molecule antagonists of the retinoid-related orphan receptor gamma (ROR-gamma) signaling pathway - cell viability counter screen (AID 1159520); also: nearly all actives have a fitted effect of over 50% in size; also: potency is read from the fitted curve at half-maximal effect
In short: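 Tet-on ROR gamma CHO cells (1,000/well) were plated 4 hr, given compounds in DMSO for 2 hr at 37 C, then induced with 1 uM final doxycycline for 16 hr. Viability was read as ATP by CellTiter-Glo luminescence after 30 min.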

[6] = target: Nuclear receptor ROR-gamma (Homo sapiens) (UniProt P51449); assay: qHTS assay to identify small molecule antagonists of the retinoid-related orphan receptor gamma (ROR-gamma) signaling pathway (AID 1159521; also: nearly all actives have a fitted effect of over 50% in size; also: potency is read from the fitted curve at half-maximal effect)
In short: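 Decreased RORE-driven luciferase luminescence indicates antagonism. Tet-on RORγ CHO cells received compound, then 1 uM final doxycycline 2 h later; signal read after 16 h incubation.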

[7] = qHTS assay to identify small molecule agonists of the AP-1 signaling pathway - cell viability counter screen (AID 1159525; calls by dose curve; also: nearly all actives have a fitted effect of over 55% in size; also: potency is read from the fitted curve at half-maximal effect)
In short: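 ME-180 AP-1-bla, 2500 cells/well, Opti-MEM + 0.5% dialyzed FBS; overnight 37 °C; cpd 15-pt titration, 5 h 37 °C; CellTiter-Glo 30 min RT; luminescence read; normalised to TOAB and DMSO controls.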

[8] = qHTS assay to identify small molecule agonists of the AP-1 signaling pathway (AID 1159526; calls by dose curve)
[9] = target: Retinoic acid receptor RXR-alpha (Homo sapiens) (UniProt P19793); assay: qHTS assay to identify small molecule agonists of the RXR signaling pathway (AID 1159527; calls by dose curve; also: nearly all actives have a fitted effect of over 35% in size; also: potency is read from the fitted curve at half-maximal effect)
Sequence of Retinoic acid receptor RXR-alpha (Homo sapiens) (P19793 whole entry, looked up): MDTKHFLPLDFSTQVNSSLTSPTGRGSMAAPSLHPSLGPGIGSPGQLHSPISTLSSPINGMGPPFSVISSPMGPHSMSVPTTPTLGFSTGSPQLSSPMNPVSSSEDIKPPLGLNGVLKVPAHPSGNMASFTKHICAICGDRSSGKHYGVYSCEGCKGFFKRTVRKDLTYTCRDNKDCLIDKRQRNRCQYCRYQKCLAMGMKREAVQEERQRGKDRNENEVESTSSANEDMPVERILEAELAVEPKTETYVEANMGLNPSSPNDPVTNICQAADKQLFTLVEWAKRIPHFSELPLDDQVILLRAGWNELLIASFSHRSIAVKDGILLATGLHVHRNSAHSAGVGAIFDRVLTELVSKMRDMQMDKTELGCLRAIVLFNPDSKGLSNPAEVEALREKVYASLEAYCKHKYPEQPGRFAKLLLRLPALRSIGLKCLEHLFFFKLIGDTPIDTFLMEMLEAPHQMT
In short: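 16 hr incubation of compound-treated RXR-alpha-UAS-bla HEK 293T cells (2% charcoal-stripped FBS, 37 C) preceded a 2 hr room-temperature LiveBLAzer FRET substrate step and blue/green fluorescence measurement.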

[10] = qHTS assay to identify small molecule agonists of the RXR signaling pathway - cell viability counter screen (AID 1159529); also: nearly all actives have a fitted effect of over 50% in size; also: potency is read from the fitted curve at half-maximal effect
In short: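 In this parallel viability measure, GeneBLAzer RXR-alpha HEK 293T cells (2% charcoal-stripped FBS) were given a 5 hr preincubation, treated with compounds 16 hr at 37 C, and read by CellTiter-Glo luminescence.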

[11] = qHTS assay to identify small molecule antagonists of the retinoid acid receptor (RAR) signaling pathway - cell viability counter screen (AID 1159551); also: nearly all actives have a fitted effect of over 35% in size
In short: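 C3RL4 cells were seeded overnight at 37 C, then treated with compounds plus 1 uM (final) retinol for 6 h at 37 C. Viability was read as ATP by CellTiter-Glo luminescence after 30 min at room temperature.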

[12] = qHTS assay to identify small molecule antagonists of the retinoic acid receptor (RAR) signaling pathway (AID 1159552; also: nearly all actives have a fitted effect of over 50% in size)
In short: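 C3RL4 RARE-luc cells, overnight plating; retinol 1 uM final added right after compound; 6 hr 37 C; luciferase read at 30 min RT.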

[13] = qHTS assay to identify small molecule agonists of the retinoic acid receptor (RAR) signaling pathway (AID 1159553); conditions: C3RL4 RARE luciferase reporter, agonist, 6 h; activation: at 73.3 µM (top of the series) unless noted; also: potency is read from the fitted curve at half-maximal effect
In short: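 C3RL4 cells carrying a RARE luciferase reporter were plated overnight at 37 C, then exposed to compounds in DMSO for 6 hr at 37 C and 5% CO2. Luminescence was read 30 min after luciferase reagent addition at room temperature.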

[14] = qHTS assay to identify small molecule antagonists of the estrogen related receptor (ERR) signaling pathway - cell viability counter screen (AID 1224818);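 also: viability measured after 17.5 h of compound exposure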
In short: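 ERR reporter cells plated 6 h at 37 C/5% CO2, then compounds in DMSO pin-transferred and incubated 17.5 h at 37 C. Viability read as CellTiter-Fluor fluorescence after 30 min at 37 C.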

[15] = qHTS assay to identify small molecule antagonists of the estrogen related receptor signaling pathway with the pleiotropic PPARgamma coactivator (PGC) cell viability counter screen (AID 1224822)
In short: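 PGC/ERR cells were seeded at 2,000 cells/well, rested 6 h at 37 C/5% CO2, then given compounds in DMSO by pin tool and incubated 17.5 h at 37 C. Viability came from CellTiter-Fluor fluorescence after 30 min.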

Measured: Potency

c1ccc2ncccc2c1
not listed: [12] | [13] | [14] | [15]
inactive: all other assays above

Cc1ccc(C(C)(C)C)cc1
not listed: [13] | [14] | [15]
inactive: all other assays above

Cc1ccc(N)c([N+](=O)[O-])c1
not listed: [13] | [14] | [15]
inactive: all other assays above

COc1ccc2nc(N)sc2c1
active: [13] 19.3 µM
not listed: [9] | [14] | [15]
inactive: all other assays above

CCc1cccc2c3c([nH]c12)C(CC)(CC(=O)O)OCC3 (stereo not drawn)
not listed: [10]
inactive: all other assays above

IC(I)I
not listed: [8] | [14] | [15]
inactive: all other assays above

CN(C)C
not listed: [6] | [12] | [13] | [14] | [15]
inactive: all other assays above

COC(=O)c1ccc(C)cc1
not listed: [12] | [13] | [14] | [15]
inactive: all other assays above

CC(=O)O[C@]1(C(C)=O)CC[C@H]2[C@@H]3C=C(C)C4=CC(=O)CC[C@]4(C)[C@H]3CC[C@@]21C
active: [6] 21.7 µM
not listed: [9] | [12] | [13] | [14] | [15]
inactive: all other assays above

O=C(CCCN1CCC(O)(c2ccc(Cl)cc2)CC1)c1ccc(F)cc1
54.5 µM (active) and inactive: [5]
not listed: [9] | [10] | [12] | [13]
inactive: all other assays above

CC/C(=C(/CC)c1ccc(O)cc1)c1ccc(O)cc1
54.9 µM (active) and inactive: [4]
active: [1] 24.3 µM
not listed: [6] | [12] | [13] | [14] | [15]
inactive: all other assays above

CC(C)[N+](C)(CCOC(=O)C1c2ccccc2Oc2ccccc21)C(C)C
not listed: [9] | [12] | [13]
inactive: all other assays above

CCC(Cc1c(I)cc(I)c(N)c1I)C(=O)O (stereo not drawn)
not listed: [8] | [14] | [15]
inactive: all other assays above

C=C[C@@]1(C)CC(=O)[C@]2(O)[C@@]3(C)[C@@H](O)CCC(C)(C)[C@@H]3[C@H](O)[C@H](OC(C)=O)[C@@]2(C)O1
active: [3] 24.5 µM and 21.3 µM | [4] 21.9 µM and 21.3 µM | [6] 54.5 µM | [7] 21.9 µM and 21.3 µM | [9] 12.3 µM | [10] 11 µM and 7.56 µM
inactive: [1] | [5] | [8] | [11] | [12] | [13]

COc1ccc(-c2coc3cc(O)cc(O)c3c2=O)cc1
not listed: [6] | [7] | [8] | [13] | [14] | [15]
inactive: all other assays above

OCCNCCO
not listed: [6] | [9] | [13] | [14] | [15]
inactive: all other assays above

Nc1ccc(O)c(N)c1
inactive and 54.9 µM (active): [4]
not listed: [11] | [13] | [14] | [15]
inactive: all other assays above

C=CCOC(=O)C(=C)C
not listed: [10] | [14] | [15]
inactive: all other assays above

OC[C@@H](O)[C@@H](O[C@@H]1O[C@H](CO)[C@H](O)[C@H](O)[C@H]1O)[C@H](O)[C@@H](O)CO
not listed: [10] | [12] | [13] | [14] | [15]
inactive: all other assays above
